Our source for the growth values is PubChem BioAssay (NCI).

Common to all, as to assay: NCI-60 one-dose screen, 48 h (100 = growth as untreated, 0 = no growth, -100 = all killed)
Conditions in all cases: 10 µM

In assay [1] the test system is DU-145 prostate.
Assay [2] concerns K-562 leukemia.
Assay [3] relates to MALME-3M melanoma.
Assay [4] has as its system MDA-MB-231 breast.
The test system of assay [5] is RXF 393 renal.
The test system of assay [6] is SF-268 CNS.
Assay [7] has as its system SF-295 CNS.
In assay [8] the test system is SF-539 CNS.
Assay [9] concerns UACC-257 melanoma.
Assay [10] deals with M14 melanoma.
In assay [11] the test system is HCT-15 colon.
Assay [12] concerns HT29 colon.
The subject of assay [13] is SNB-75 CNS.
Assay [14] deals with SNB-19 CNS.
The test system of assay [15] is U251 CNS.
The subject of assay [16] is PC-3 prostate.
Assay [17] deals with SK-MEL-5 melanoma.
Assay [18] has as its system UACC-62 melanoma.
For assay [19], the system named is LOX IMVI melanoma.
The subject of assay [20] is SK-MEL-28 melanoma.

Structures are written as SMILES. Compounds without any hit were thinned out: in the full panel of roughly 83,000, 20% have a hit.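 Cells were grown in 96-well plates and exposed to the test compound at a single concentration for 48 hours; results are reported as percent growth, with values below 10 considered active.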 A number with no mark means an inactive call. The source made the active and inactive calls.

As to `CN(C)CCOc1cccc(-c2nc3sccn3c2-c2ccnc(S(C)(=O)=O)n2)c1`, the growth is 93% in assay [1]; 101% in [2]; 101% in [3]; 80.2% in assay [4]; 104% in assay [5]; 101% in [6]. Besides, the growth in [7] is 100%; in [8] it was 86.6%; in assay [9] it was 106%; in assay [10], 105%; in assay [11], 92.3%; in assay [12] it was 96.8%. Also, the growth in [13] was 87.7%; in [14], 87.5%; in assay [15], 90%; in assay [16], 80.8%; in [17], 98.3%; in assay [18] it was 91.4%. In addition, the growth in assay [19] was 92.1%; in assay [20] it was 100%.
For `COc1cc(-c2nn(-c3cccc(NC(=O)NCCNC(=O)c4ccccc4)c3)cc2-c2ccncc2)ccc1Cl`, the growth in assay [1] is 23%; in assay [2] it was 5.31% (active); in assay [3] it was -9.9% (active); in [4], 25.9%; in assay [5], -23.4% (active); in assay [6], 27.7%. In addition, the growth in assay [7] is -56.9% (active); in assay [8], -12.9% (active); in assay [9], 17.1%; in [10], -5.48% (active); in assay [11], 9.91% (active); in assay [12] it was 5.63% (active). The growth in [13] is 33.4%; in assay [14], 35.3%; in assay [15], 25.3%; in assay [16], 6.41% (active); in assay [17] it was -72.7% (active); in [18], 21.9%. The growth in [19] is 2.52% (active); in [20], 7.24% (active).
As for `COc1ccc(-c2csc(NC(=O)c3ccc(Cc4n[nH]c(=O)c5cccnc45)cc3)n2)cc1`, the growth was 108% in assay [1]; 82.9% in assay [2]; 86.8% in assay [3]; 79.7% in assay [4]; 72.4% in assay [5]; 97.1% in assay [6]. The growth in assay [7] was 86.6%; in [8], 87.1%; in assay [9], 94.5%; in assay [10] it was 103%; in [11], 85.8%; in assay [12] it was 104%. Further, the growth is 82.6% in assay [13]; 89.8% in assay [14]; 99.1% in assay [15]; 77.9% in [16]; 85.7% in assay [17]; 74.5% in assay [18]. Also, the growth in assay [19] is 90.3%; in assay [20], 95.2%.
With `CCOC(=O)c1cc(C(=O)c2ccc(F)cc2F)n2ccccc12`, the growth in assay [1] was 105%; in assay [2], 85.9%; in assay [3], 120%; in assay [4], 79.9%; in assay [5], 99.3%; in [6], 85.7%. The growth is 94.7% in [7]; 95.2% in [8]; 93.4% in [9]; 108% in assay [10]; 79.9% in assay [11]; 77.4% in assay [12]. For the same compound, the growth in [13] was 83.6%; in assay [14], 84.3%; in assay [15] it was 79.4%; in assay [16], 75.6%; in assay [17], 92.6%; in assay [18], 86.4%. In assay [20], the growth is 115%.
Turning to `COc1ccc(/C=C2\CCCC3=C2NC(N)=NC3c2ccc(OC)c(OC)c2)cc1OC` (centres undefined), the growth in assay [1] is 76.7%; in [2], 56%; in [3], 52.5%; in assay [4], 74%; in assay [5] it was 20.9%; in [6], 63.8%. The growth in assay [7] was 70.7%; in assay [8], 85.2%; in assay [9], 46.2%; in assay [10], 57.3%; in assay [11], 35.9%; in [12], 24.2%. In addition, the growth is 63.9% in [13]; 88.7% in assay [14]; 37.8% in assay [15]; 61.5% in assay [16]; 39.7% in assay [17]; 52.8% in assay [18]. The values for the growth in assay [19] and in assay [20] were 12.9% and 65.3%, respectively.
Regarding `CCN(CC)CCCOc1cccc2c1C(=O)c1cccc(OCCCN(CC)CC)c1C2=O`, the growth in assay [1] is 38.4%; in assay [2] it was 16.1%; in assay [3], 39.9%; in [4], 35.5%; in assay [5], 31.2%; in [6], 44.3%. The growth is 45.2% in assay [7]; 40.2% in [8]; 47.9% in assay [9]; 48.1% in assay [10]; 34.5% in assay [11]; 11% in assay [12]. Further, the growth was 52.6% in assay [13]; 34.1% in [14]; 31.2% in [15]; 33.2% in assay [16]; 46.6% in assay [17]; 53% in assay [18]. Besides, the growth in assay [19] was 16.9%; in assay [20], 61.2%.
On to `COc1cccc(C2C(C#N)=C(N)Oc3cc(N)ccc32)c1` (centres undefined), for which the growth in assay [1] is 10.6%; in assay [2] it was 11.9%; in [3] it was 51.9%; in [4], 48.8%; in assay [5], -7.34% (active); in [6], 47.1%. For the same compound, the growth is 5.3% (active) in assay [7]; 4.8% (active) in assay [8]; 47.2% in [9]; 10.9% in assay [10]; 40.3% in [11]; 2.39% (active) in assay [12]. Further, the growth was 3.44% (active) in [13]; 44.6% in [14]; 4.8% (active) in assay [15]; 25.4% in [16]; 21.5% in assay [17]; 41.7% in assay [18]. The growth is 43.6% in assay [19] and 46.9% in assay [20].
